In paper PMC7862700, “An all-to-all approach to the identification of sequence-specific readers for epigenetic DNA modifications on cytosine”:

Legend:
Experiment in all cases: DAPPL (digital affinity profiling via proximity ligation, sequencing); 10 mM Tris-HCl pH 7.5, 50 mM NaCl, 1 mM DTT, 4% glycerol, room temperature, 30 min; GST-TFs on glutathione beads, 16-mer random dsDNA library, 0.1% formaldehyde crosslink after washing; high values mean tight binding
Conditions in all cases: protein: recombinant; tags: N-terminal GST; dsDNA, one strand shown
ERF = biological target: T1, ERF (Homo sapiens, UniProt P50548 1-548)
T1 sequence: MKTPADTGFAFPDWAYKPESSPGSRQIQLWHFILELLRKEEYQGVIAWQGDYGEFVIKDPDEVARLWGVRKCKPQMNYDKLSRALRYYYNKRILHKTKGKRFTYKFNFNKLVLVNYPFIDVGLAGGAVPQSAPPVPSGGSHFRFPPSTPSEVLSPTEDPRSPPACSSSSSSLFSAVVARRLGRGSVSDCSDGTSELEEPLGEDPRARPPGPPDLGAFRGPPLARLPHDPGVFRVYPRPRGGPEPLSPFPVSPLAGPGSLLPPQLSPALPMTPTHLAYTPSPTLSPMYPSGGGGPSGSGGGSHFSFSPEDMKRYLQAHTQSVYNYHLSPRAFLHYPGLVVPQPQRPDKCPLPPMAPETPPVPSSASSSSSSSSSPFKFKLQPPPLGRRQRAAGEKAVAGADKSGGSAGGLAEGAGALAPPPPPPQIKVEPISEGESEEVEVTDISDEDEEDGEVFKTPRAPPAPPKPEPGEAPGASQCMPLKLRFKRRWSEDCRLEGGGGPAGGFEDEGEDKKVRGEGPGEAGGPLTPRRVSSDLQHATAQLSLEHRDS
Outline: (§1)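 Binding signal is given per hexamer as its read frequency for a factor divided by its frequency in the tag-only sample. GST-fused human transcription factors were expressed in yeast, captured on glutathione beads, barcoded with DNA and pooled with that sample, then incubated with 200 nmole of a 16-mer random double-stranded DNA library in Tris/NaCl/DTT/glycerol buffer for 30 min at room temperature. The pools were then washed, crosslinked, proximity-ligated, amplified by PCR and sequenced on an Illumina NextSeq500.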

ETV3L = biological target: T2, ETV3L (Homo sapiens, UniProt Q6ZN32 1-361)
T2 sequence: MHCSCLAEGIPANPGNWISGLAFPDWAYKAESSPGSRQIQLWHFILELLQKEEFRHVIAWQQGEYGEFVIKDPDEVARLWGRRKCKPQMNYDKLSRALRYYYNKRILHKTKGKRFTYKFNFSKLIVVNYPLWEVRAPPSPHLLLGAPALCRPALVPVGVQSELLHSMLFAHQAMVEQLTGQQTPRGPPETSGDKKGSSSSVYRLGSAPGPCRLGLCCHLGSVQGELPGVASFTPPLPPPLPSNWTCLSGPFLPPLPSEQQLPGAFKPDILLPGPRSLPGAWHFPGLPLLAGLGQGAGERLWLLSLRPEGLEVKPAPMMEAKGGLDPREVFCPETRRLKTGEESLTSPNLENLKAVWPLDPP
Outline: as §1

ETS2 = biological target: T3, ETS2 (Homo sapiens, UniProt P15036 1-469)
T3 sequence: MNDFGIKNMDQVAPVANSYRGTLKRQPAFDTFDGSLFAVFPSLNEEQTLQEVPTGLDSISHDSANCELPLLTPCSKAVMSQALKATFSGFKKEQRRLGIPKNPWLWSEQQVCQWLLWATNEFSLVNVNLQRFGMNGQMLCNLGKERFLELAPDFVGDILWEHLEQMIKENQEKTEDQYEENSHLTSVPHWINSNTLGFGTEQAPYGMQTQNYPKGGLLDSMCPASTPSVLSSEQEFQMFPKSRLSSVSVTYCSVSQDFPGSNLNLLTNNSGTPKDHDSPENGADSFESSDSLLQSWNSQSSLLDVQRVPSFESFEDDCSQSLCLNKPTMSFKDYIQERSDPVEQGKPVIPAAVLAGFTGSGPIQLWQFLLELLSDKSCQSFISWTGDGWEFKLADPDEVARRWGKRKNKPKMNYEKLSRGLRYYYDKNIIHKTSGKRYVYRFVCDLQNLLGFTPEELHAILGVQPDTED
Outline: as §1

SPDEF = biological target: T4, SPDEF (Homo sapiens, UniProt O95238 1-335)
T4 sequence: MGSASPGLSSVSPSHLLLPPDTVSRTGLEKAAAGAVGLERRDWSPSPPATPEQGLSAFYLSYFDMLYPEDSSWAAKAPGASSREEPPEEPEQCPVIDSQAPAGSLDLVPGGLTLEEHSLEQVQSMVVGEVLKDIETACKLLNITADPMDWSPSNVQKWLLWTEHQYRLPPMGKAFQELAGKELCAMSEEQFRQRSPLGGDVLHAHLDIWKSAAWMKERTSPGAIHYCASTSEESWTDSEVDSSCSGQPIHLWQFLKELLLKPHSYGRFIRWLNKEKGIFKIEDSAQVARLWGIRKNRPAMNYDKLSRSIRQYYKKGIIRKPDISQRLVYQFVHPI
Outline: as §1

ETV7 = biological target: T5, ETV7 (Homo sapiens, UniProt Q9Y603 1-341)
T5 sequence: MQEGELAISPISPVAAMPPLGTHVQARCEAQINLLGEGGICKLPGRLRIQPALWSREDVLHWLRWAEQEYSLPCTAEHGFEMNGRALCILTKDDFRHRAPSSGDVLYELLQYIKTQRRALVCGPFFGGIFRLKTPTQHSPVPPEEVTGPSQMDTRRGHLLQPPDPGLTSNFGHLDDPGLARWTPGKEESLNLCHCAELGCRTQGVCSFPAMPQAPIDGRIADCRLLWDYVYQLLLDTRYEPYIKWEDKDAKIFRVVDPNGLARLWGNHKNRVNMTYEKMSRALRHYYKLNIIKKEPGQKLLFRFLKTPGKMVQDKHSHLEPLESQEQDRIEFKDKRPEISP
Outline: as §1

ELF5 = biological target: T6, ELF5 (Homo sapiens, UniProt Q9UKW6-2 1-255)
T6 sequence: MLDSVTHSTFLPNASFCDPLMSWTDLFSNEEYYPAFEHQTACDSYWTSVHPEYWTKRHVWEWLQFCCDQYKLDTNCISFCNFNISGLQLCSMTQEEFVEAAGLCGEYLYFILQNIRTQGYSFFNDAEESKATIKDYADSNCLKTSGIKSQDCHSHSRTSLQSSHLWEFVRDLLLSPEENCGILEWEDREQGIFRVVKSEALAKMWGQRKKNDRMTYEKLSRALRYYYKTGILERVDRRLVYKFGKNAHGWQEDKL
Outline: as §1

ETV3 = biological target: T7, ETV3 (Homo sapiens, UniProt P41162-2 1-143)
T7 sequence: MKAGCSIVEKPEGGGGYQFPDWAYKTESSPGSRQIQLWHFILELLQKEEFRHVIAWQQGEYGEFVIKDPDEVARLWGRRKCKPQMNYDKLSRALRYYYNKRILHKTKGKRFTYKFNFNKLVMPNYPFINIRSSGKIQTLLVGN
Outline: as §1

ETV6 = ETV6 (Homo sapiens, UniProt P41212 1-452)
Sequence of ETV6 (P41212 whole entry): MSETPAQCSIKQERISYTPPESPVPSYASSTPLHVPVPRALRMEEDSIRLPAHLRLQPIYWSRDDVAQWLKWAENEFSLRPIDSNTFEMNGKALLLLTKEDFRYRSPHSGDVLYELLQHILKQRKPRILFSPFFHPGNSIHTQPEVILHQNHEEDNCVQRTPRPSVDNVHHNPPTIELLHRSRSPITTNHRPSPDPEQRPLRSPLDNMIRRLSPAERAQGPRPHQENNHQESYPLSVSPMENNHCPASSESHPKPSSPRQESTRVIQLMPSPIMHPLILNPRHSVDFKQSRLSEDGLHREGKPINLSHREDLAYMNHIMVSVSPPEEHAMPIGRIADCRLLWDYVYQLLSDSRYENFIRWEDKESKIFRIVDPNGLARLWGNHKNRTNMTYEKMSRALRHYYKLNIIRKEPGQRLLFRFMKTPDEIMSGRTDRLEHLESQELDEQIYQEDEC
Outline: as §1

Row | Sequence | binding signal (ERF) | binding signal (ETV3L) | binding signal (ETS2) | binding signal (SPDEF) | binding signal (ETV7) | binding signal (ELF5) | binding signal (ETV3) | binding signal (ETV6)
1 | GAAATA | 1.45 fold enrichment (6-mer frequency, TF over GST control) | 1.48 fold enrichment (6-mer frequency, TF over GST control) | 1.51 fold enrichment (6-mer frequency, TF over GST control) | 1.52 fold enrichment (6-mer frequency, TF over GST control) | 1.6 fold enrichment (6-mer frequency, TF over GST control) | 1.73 fold enrichment (6-mer frequency, TF over GST control) | 1.54 fold enrichment (6-mer frequency, TF over GST control) | 1.75 fold enrichment (6-mer frequency, TF over GST control)
2 | AAGTCC | 1.08 fold enrichment (6-mer frequency, TF over GST control) | 1.21 fold enrichment (6-mer frequency, TF over GST control) | 1.27 fold enrichment (6-mer frequency, TF over GST control) | 1.4 fold enrichment (6-mer frequency, TF over GST control) | 1.23 fold enrichment (6-mer frequency, TF over GST control) | 1.34 fold enrichment (6-mer frequency, TF over GST control) | 1.37 fold enrichment (6-mer frequency, TF over GST control) | 1.2 fold enrichment (6-mer frequency, TF over GST control)
3 | ATTGTA | 1.27 fold enrichment (6-mer frequency, TF over GST control) | 1.28 fold enrichment (6-mer frequency, TF over GST control) | 1.17 fold enrichment (6-mer frequency, TF over GST control) | 1.18 fold enrichment (6-mer frequency, TF over GST control) | 1.28 fold enrichment (6-mer frequency, TF over GST control) | 1.21 fold enrichment (6-mer frequency, TF over GST control) | 1.26 fold enrichment (6-mer frequency, TF over GST control) | 1.27 fold enrichment (6-mer frequency, TF over GST control)
4 | TTCCGC | 2.75 fold enrichment (6-mer frequency, TF over GST control) | 2.9 fold enrichment (6-mer frequency, TF over GST control) | 3.21 fold enrichment (6-mer frequency, TF over GST control) | 2.77 fold enrichment (6-mer frequency, TF over GST control) | 3.02 fold enrichment (6-mer frequency, TF over GST control) | 4.41 fold enrichment (6-mer frequency, TF over GST control) | 3.37 fold enrichment (6-mer frequency, TF over GST control) | 3.62 fold enrichment (6-mer frequency, TF over GST control)
5 | CCTTCC | 2.26 fold enrichment (6-mer frequency, TF over GST control) | 2.48 fold enrichment (6-mer frequency, TF over GST control) | 2.41 fold enrichment (6-mer frequency, TF over GST control) | 2.44 fold enrichment (6-mer frequency, TF over GST control) | 2.45 fold enrichment (6-mer frequency, TF over GST control) | 3.65 fold enrichment (6-mer frequency, TF over GST control) | 2.88 fold enrichment (6-mer frequency, TF over GST control) | 2.74 fold enrichment (6-mer frequency, TF over GST control)
6 | ACTATA | 1.29 fold enrichment (6-mer frequency, TF over GST control) | 1.24 fold enrichment (6-mer frequency, TF over GST control) | 1.36 fold enrichment (6-mer frequency, TF over GST control) | 1.42 fold enrichment (6-mer frequency, TF over GST control) | 1.28 fold enrichment (6-mer frequency, TF over GST control) | 1.35 fold enrichment (6-mer frequency, TF over GST control) | 1.33 fold enrichment (6-mer frequency, TF over GST control) | 1.31 fold enrichment (6-mer frequency, TF over GST control)
7 | GTATCT | 1.16 fold enrichment (6-mer frequency, TF over GST control) | 1.16 fold enrichment (6-mer frequency, TF over GST control) | 1.05 fold enrichment (6-mer frequency, TF over GST control) | 1.14 fold enrichment (6-mer frequency, TF over GST control) | 1.14 fold enrichment (6-mer frequency, TF over GST control) | 1.18 fold enrichment (6-mer frequency, TF over GST control) | 1.13 fold enrichment (6-mer frequency, TF over GST control) | 1.19 fold enrichment (6-mer frequency, TF over GST control)
8 | CTTTCC | 1.82 fold enrichment (6-mer frequency, TF over GST control) | 1.76 fold enrichment (6-mer frequency, TF over GST control) | 2.1 fold enrichment (6-mer frequency, TF over GST control) | 1.96 fold enrichment (6-mer frequency, TF over GST control) | 1.64 fold enrichment (6-mer frequency, TF over GST control) | 2.39 fold enrichment (6-mer frequency, TF over GST control) | 2.12 fold enrichment (6-mer frequency, TF over GST control) | 2.07 fold enrichment (6-mer frequency, TF over GST control)
